Compound activity deposited in PubChem by National Center for Advancing Translational Sciences (NCATS).
An excerpt weighted towards active compounds, which were near 2.4% of everything screened.
TDP1 block: inhibitors of human tyrosyl-DNA phosphodiesterase TDP1. Q9NUW8. recombinant TDP1, AlphaScreen DNA substrate cleavage. Potency, µM (top dose mostly 130 µM), for the others: at the highest dose activity change, negative = inhibition, actives largely listed as inhibitors. 0.28% of 350,000 active. AID 485290; also: % is scaled to controls: 0 for no effect and ±100 for the full control effect; nearly all actives have a fitted effect of over 40% in size
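AlphaScreen read-out: signal falls as enzyme removes the 3' tyrosine-FITC from a 5'-biotinylated DNA oligo (15 nM, 5 min, RT). Enzyme was E. coli-made recombinant Tdp1 at 1 nM, exposed to compound for 15 min beforehand; beads 10 ug/ml, 10 min.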
Pol eta inh-1: inhibitors of human DNA polymerase eta; Q9Y253; recombinant Pol eta, fluorescent DNA replication assay; Potency, µM (highest dose often 114 µM), for the others: at the top dose activity change, negative = inhibition, usual class: inhibitors; 1.2% of 390,000 active; AID 588591; also: % is scaled to controls: 0 for no effect and ±100 for the full control effect
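Pol eta at 10 nM preincubated with compounds 15 min at room temperature; reaction started with fluorescent substrate (50 nM final) and read kinetically at 0 and 10 min.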
Pol kappa inh-1: inhibitors of human DNA polymerase kappa. AID 588579. purified Pol kappa, fluorescent DNA synthesis assay, 10 min. Q9UBT6. Potency, µM (top dose mostly 107 µM), inactives show top-dose activity, negative = inhibition, usual class: inhibitors. 0.53% of 400,000 active; also: % is scaled to controls: 0 for no effect and ±100 for the full control effect
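Inhibition of 10 nM Pol kappa is measured by a fluorescent read-out at 0 and 10 min following addition of 50 nM substrate (final), with a 15-min room-temperature compound preincubation.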
POLI inh: blocks human DNA polymerase iota activity | Pol iota fluorescent replication assay, 10 min | Potency, µM (series often up to 115 µM), for the others: top-dose activity, negative = inhibition, most hits filed as inhibitors | AID 588590 | Q9UNA4 | 1% of 390,000 active
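Pol iota at 10 nM preincubated 15 min with compounds at room temperature; reaction started with fluorescent substrate, 50 nM final. Fluorescence read kinetically at 0 and 10 min; buffer-only wells as negative control.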
FEN1 inh-1: blocks human flap endonuclease 1; 0.35% of 390,000 active; Potency, µM (series often up to 114 µM), inactives show at the highest dose activity change, negative = inhibition, most hits filed as inhibitors; AID 588795; Recombinant FEN1 flap cleavage, fluorescence, 15 min; P39748; also: % is scaled to controls: 0 for no effect and ±100 for the full control effect; nearly all actives have a fitted effect of over 65% in size
Target sequence (P39748 whole entry, looked up): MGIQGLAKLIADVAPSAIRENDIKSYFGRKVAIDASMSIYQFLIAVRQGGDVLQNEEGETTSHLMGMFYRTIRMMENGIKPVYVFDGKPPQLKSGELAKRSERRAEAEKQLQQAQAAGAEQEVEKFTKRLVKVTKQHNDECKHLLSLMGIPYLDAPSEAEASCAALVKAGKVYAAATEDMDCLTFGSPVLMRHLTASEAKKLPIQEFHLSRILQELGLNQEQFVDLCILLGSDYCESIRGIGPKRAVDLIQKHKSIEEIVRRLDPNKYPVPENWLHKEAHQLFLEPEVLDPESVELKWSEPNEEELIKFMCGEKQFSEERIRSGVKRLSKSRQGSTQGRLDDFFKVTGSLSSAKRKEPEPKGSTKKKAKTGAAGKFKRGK
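Steps: FEN1 (10 nM) dispensed; compound added by pin tool; 15 min at room temperature; substrate added to 50 nM final; reads at 0 min and 15 min; data normalized and fitted (four-parameter Hill).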
Pol beta inh: DNA polymerase beta (human) inhibition; P06746; Pol beta primer extension/strand displacement, fluorescence kinetic; Potency, µM (titrated, usually from 114 µM), for inactives: at the highest dose activity change, negative = inhibition, most hits filed as inhibitors; 1.3% of 340,000 active; also: % is scaled to controls: 0 for no effect and ±100 for the full control effect
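Human Pol beta at 10 nM; strand-displacement substrate 50 nM final. Compound exposure 15 min at room temperature before start, reaction 10 min at room temperature.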
Pol kappa inh-2: confirmation of human DNA polymerase kappa inhibitors | shares compounds with Pol eta inh-1 | purified Pol-kappa, fluorescent strand-displacement substrate | Potency, µM, usual class: inhibitors | 76% of 920 active
Pol eta inh-2: confirmation of human DNA polymerase eta inhibitors; Pol eta primer extension, TAMRA/BHQ fluorescence, 10 min; 64% of 2,600 active; shares compounds with Pol eta inh-1; AID 720502; Potency, µM, usual class: inhibitors
FEN1 inh-2: FEN1 inhibition, cherry-pick retest; shares compounds with FEN1 inh-1; FEN1 flap cleavage, TAMRA/BHQ2 fluorogenic DNA substrate; Potency, µM, actives largely listed as inhibitors; 79% of 880 active; also: nearly all actives have a fitted effect of over 60% in size
The depositor's hits bear a star; i = inactive; ? = inconclusive; · = no result given; [ ] = dose if it differs, or a comment. Calls follow the shape of the dose curve; as a rule, active = well fitted curve in the direction sought with a large enough effect; inconclusive = small, poorly fitted or top-dose-only effect, or another doubt; inactive = no such curve, though single readings can be large; an effect the other way counts as inactive or inconclusive. Potency is read from the fitted curve at half-maximal effect.

SMILES	TDP1 block	Pol eta inh-1	Pol kappa inh-1	POLI inh	FEN1 inh-1	Pol beta inh	FEN1 inh-2	others
C[N+]1(CC(=O)c2ccc(Cl)c(Cl)c2)CCOCC1	·	·	-23.9%	6.4%	2.9%	·	·
O=C1c2ccc3c4c(ccc(c24)C(=O)N1CCCCO)C(=O)N(CCCCO)C3=O	5.3%	-14.7%	-2.9%	?	?	1.9%	30.1*
COc1ccc2nc(/N=C(\N)NC(=O)C(C)(C)C)nc(C)c2c1	-4.9%	5.5%	-20.1%	6.2%	-8.1%	-0.5%	·
COc1cc2c(Cc3ccccc3)cncc2cc1O	·	0.3%	89.1µM*	19.3%	2.2%	·	?
CCOc1cc(/C=C2\SC(=O)N(CC(=O)Nc3ccccc3F)C2=O)cc([N+](=O)[O-])c1O	7.2%	?	-19.6%	11.2µM*	50.1µM*	-6.3%	·	Pol kappa inh-2=?
NC(=O)C1c2ccccc2CCc2ccccc21	4.2%	·	-0.6%[19.4 µM]	·	·	·	·
Cc1nc(Nc2ccncc2)c2oc3ccccc3c2n1	4.2%	-2.1%	-8.3%	?	44.7µM*	?	42.6*
O=C(COC(=O)c1ccc([N+](=O)[O-])o1)Nc1ncc(Cl)cc1Cl	-8.4%	22.4µM*	-24.1%	?	?	·	10.7*	Pol eta inh-2=?
COC1C(O)C(CO)OC1n1cnc2c(=O)[nH]c(N)nc21 (stereo not given)	2.7%	·	-0.1%[60.1 µM]	·	·	·	·
O=C1Nc2ccccc2Oc2cc([N+](=O)[O-])cc(Oc3ccccc3)c21	2.6%	?	-39.2%	?	?	?	84.9*
CCN1CCN(c2nc(Nc3ccc(NC(C)=O)cc3)nc(Nc3ccc(NC(C)=O)cc3)n2)CC1	-4.3%	?	?	?	?	?	?
CCN1CCCC1CNC(=O)c1cc2c(-c3ccc(Cl)cc3)nn(C)c2s1 (stereo not given)	3.9%	4.5%	-19.8%	?	50.1µM*	35.5µM*	42.6*
CN1CCC[C@H]1CCNc1ccc2c(=O)c3ccccc3n(C)c2c1	·	?	?	28.2µM*	56.2µM*	·	42.6*
COc1ccc(C2C3=C(N=CN(CCN4CCOCC4)C3N)Oc3ccccc32)cc1OC (stereo not given)	2.6%	·	·	·	·	·	·
C/C(=N/NC(=O)c1cc2ccccc2cc1O)C1C(=O)c2ccccc2C1=O	-8.0%	14.1µM*	?	31.6µM*	50.1µM*	?	60.1*	Pol eta inh-2=?
O=C(N/N=C/c1cccc([N+](=O)[O-])c1)c1nc2ccccc2c(=O)[nH]1	-2.6%	-11.1%	-9.6%	-16.3%	12.9%	0.1%	·
CC(=O)Nc1ccc(/C(C)=N/Nc2nc(Nc3ccccc3)nc(N3CCOCC3)n2)cc1	-1.2%	-16.7%	-7.4%	97.7%	-16.6%	-7.3%	·
C=CCN1C(=O)/C(=C\C(C)=C\c2ccccc2)SC1=S	·	0.7%	-4.2%	?	-7.0%	17.6%	·
O=C1NC(=Nc2ccccc2Cl)S/C1=C\c1cc([N+](=O)[O-])ccc1O	·	79.4µM*	?	35.5µM*	?	?	?	Pol kappa inh-2=?
CCCCn1c(NC(=O)CC)c(C#N)c2nc3ccccc3nc21	3.1%	-16.8%	-5.6%	22.4%	-7.9%	2.3%	·
Cc1ccc(NC(=O)CN2C(=O)N/C(=C/c3ccc(N4CCOCC4)cc3)C2=O)cc1	-4.1%	-14.7%	-2.9%	38.9%	-6.7%	-6.8%	·
O=C1CN(C(=O)COC(=O)c2ccc(N3CCCCCC3)c([N+](=O)[O-])c2)c2ccccc2N1	0.0%	-18.2%	-13.4%	67.2%	-6.8%	?	·
O=C(COC(=O)c1ccc(O)cc1O)Nc1ncc(Cl)cc1Cl	·	?	-16.9%	-8.7%	-4.4%	·	·	Pol eta inh-2=?
C/[N+]([O-])=C\c1coc2ccccc2c1=O	3.6%	-14.1%	-7.3%	-4.5%	-5.7%	5.1%	·
NN1C(=O)/C(=C2/Sc3ccccc3N2CCCS(=O)(=O)O)SC1=S	·	50.1µM*	-34.8%	?	35.5µM*	22.4µM*	?
SMILES	TDP1 block	Pol eta inh-1	Pol kappa inh-1	POLI inh	FEN1 inh-1	Pol beta inh	FEN1 inh-2	others
O=c1ccc2[n+]([O-])c3ccc(O)cc3oc-2c1	8.2%	i	?	25.1µM*	39.8µM*	63.1µM*	60.1*	Pol kappa inh-2=23.8*
CN(C)CCN(C)Cc1c2ccccc2c(CN(C)CCN(C)C)c2ccccc12	·	-12.5%	-11.2%	66.2%	50.1µM*	-30.8%	?
CCCC[C@@H]1C[C@H]1C(NC(=O)Cc1ccccc1)c1ccc(-c2ccccc2)cc1 (stereo not given in full)	3.3%	·	·	·	·	·	·
C[C@@H]1CCC[C@]2(C)CCCC[C@@]12O	3.0%	·	18.6%[60.1 µM]	·	·	·	·
CC1=NN(c2nc(-c3ccccc3)cs2)C(=O)C1	13.5%	50.1µM*	-36.2%	?	8.5%	-1.3%	·	Pol eta inh-2=?
c1ccc(C(OC2CCCN(CCc3ccc4c(c3)OCO4)C2)c2ccccc2)cc1 (stereo not given)	14.8%	·	4.2%[60.1 µM]	·	·	·	·
CNC(=O)c1c[nH]c2ccc(S(=O)(=O)Nc3cccc(Cl)c3C)cc2c1=O	·	?	?	?	-8.7%	31.6µM*	·	Pol kappa inh-2=21.2*;Pol eta inh-2=?
NC(=O)N=Nc1c2[nH]c3ccccc3nc-2c2ccccc12	·	?	-9.9%	?	10µM*	-51.0%	3.38*
S=c1[nH]nc(-c2cc(-c3ccccc3)n[nH]2)n1/N=C/c1c(Cl)cccc1Cl	·	79.4µM*	?	20µM*	?	14.1µM*	?
COc1cc(-c2ccc3ncnc(NCc4nc(C)cs4)c3c2)cc(OC)c1OC	·	·	·	·	·	·	?
O=C1CS/C(=N\N=C\c2ccco2)N1c1ccccc1	-2.8%	?	?	?	-12.1%	?	·	Pol kappa inh-2=?;Pol eta inh-2=?
CCOc1ccc(OCC)c(NC(=O)C2CCN(c3nnc(-n4cccc4)s3)CC2)c1	-1.1%	2.0%	2.0%	17.7%	0.1%	5.1%	·
CCC(=O)N/C(N)=N/c1nc(C)c2cc(OC)ccc2n1	2.2%	-12.4%	8.3%	-3.3%[58.9 µM]	79.4µM*	-8.3%	?
